From PubChem BioAssay AID504690 (Sanford-Burnham Center for Chemical Genomics, 2011)
Among all 350,000 compounds or so, about 2,700 (0.77%) were called active.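 How the source made its calls: active means inhibition reaching at least a set limit at 20 µM in the primary screen (cut at about 59% in these data); inactive means the rest.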 The full list was thinned out, with actives kept by preference.

The compounds below were run on glucose-6-phosphate dehydrogenase-6-phosphogluconolactonase (Plasmodium falciparum 3D7) (assay: PfG6PD enzyme inhibitors, primary screen, biochemical, fluorescence intensity, uHTS (AID 504690;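 further: 0% = DMSO wells with substrate and 100% = DMSO wells lacking glucose-6-phosphate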)). Details: PfGluPho enzyme, NADPH resazurin-diaphorase fluorescence; at 20 µM; stronger effect = higher value.

Structure (SMILES)	inhibition
O=C(OCc1cn([C@@H]2C[C@H](c3ccc(Cl)cc3)N(Cc3cccs3)C[C@H]2O)nn1)c1ccccc1	11.3% (inactive)
Cc1ccc(C(=O)/C=C/c2c(C)nn(-c3ccccc3)c2Cl)cc1	71.4% (active)
COc1ccc(Cl)cc1NC(=O)COc1ccc2c(c1)OCO2	-7.15% (inactive)
Cc1ccc(Cl)cc1NC(=O)CN1CCN(S(=O)(=O)N2CCOCC2)CC1	-17% (inactive)
CC(C)(C)NC(=O)COc1ccc(CNc2ccc3[nH]c(=O)[nH]c3c2)cc1	94.7% (active)
CC(=O)Nc1ccc2c3c(ccc([N+](=O)[O-])c13)CC2	1.79% (inactive)
CCc1cccc(C)c1NS(=O)(=O)c1cc(Br)cnc1N	-9.37% (inactive)
Cc1nn(-c2ccccc2)c(Cl)c1/C=C/C(=O)c1ccc(O)cc1	-22.8% (inactive)
CCOc1c2ccc(C(=O)NC3CCCc4ccccc43)cc2nn1CC (centres undefined)	0.09% (inactive)
CCC1(CC)NC(=O)N(CC(=O)OCC(=O)Nc2ccc(C(F)(F)F)cc2)C1=O	3.64% (inactive)
C[C@@H]1CCCCO[C@H](CN(C)Cc2ccccc2)[C@@H](C)CN([C@H](C)CO)C(=O)c2cc(NS(=O)(=O)c3ccc(Cl)cc3)ccc2O1	36.3% (inactive)
COc1cccc(C(=O)Nc2nnc(S(=O)(=O)N(C)c3ccccc3)s2)c1	96.6% (active)
COc1ccc(Cl)cc1C(=O)Nc1ccc(N(C)C(C)=O)cc1	7.67% (inactive)
CCc1cccc(C)c1N1C(=O)CN(Cc2ccccc2)C1=S	8.09% (inactive)
Cc1ccc2nnn(Cc3cccc(C(C)(C)C)c3O)c2c1	4.75% (inactive)
Cc1ccc(S(=O)(=O)N2C[C@H]3C(=O)C[C@@H](c4cccc5ccccc45)N(S(=O)(=O)c4ccc(C)cc4)[C@H]3C[C@H]2c2ccc(Cl)cc2)cc1	7.92% (inactive)
OC(CN=c1sc2ccccc2n1CC(O)COc1ccccc1)COc1ccccc1 (centres undefined)	22.7% (inactive)
CC1(c2ccc3ccccc3c2)NC(=O)N(CC(N)=O)C1=O (centres undefined)	-14% (inactive)
O=S1(=O)N=C(N(CCO)/N=C/c2ccccc2F)c2ccccc21	-22.8% (inactive)
CC(C)(C)n1ncc2c(=O)n(Cc3c(Cl)cccc3Br)cnc21	-2.98% (inactive)
CCOc1ccc(S(=O)(=O)N2CCCC(C(=O)N3CCC(C(N)=O)CC3)C2)cc1Cl (centres undefined)	-4.54% (inactive)
CCN(CC)S(=O)(=O)c1cccc(-c2n[nH]c(=S)n2/N=C/c2ccc(C(=O)OC)cc2)c1	13.1% (inactive)
Oc1c(C=Nc2cccc3nsnc23)ccc2ccccc12	64.6% (active)
CCC(C)NCCOCCOc1ccc(Br)cc1C (centres undefined)	-3.69% (inactive)

Structure (SMILES)	inhibition
CC(C)(C)c1cc2cccnc2n1Cc1ccccc1	2.96% (inactive)
CCc1c(C)[nH]c(=S)c(C#N)c1C	60.6% (active)
O/N=C(\c1ccc2c(c1)OCCO2)C1CCCCC1	-2.41% (inactive)
COc1ccc(CCn2c(NCCCN3CCOCC3)nc3c2c(=O)[nH]c(=O)n3C)cc1	5.12% (inactive)
COc1cc(C(=O)NCc2ccncc2)cc(Br)c1OCc1ccccc1	10.8% (inactive)
CC(Oc1cccc(Cl)c1)C(=O)Nc1ccc(S(=O)(=O)Nc2ncccn2)cc1 (centres undefined)	-6.55% (inactive)
CC(C)Cc1nnc(N)s1	-0.68% (inactive)
Cc1ccc(-n2nc(C)c(/C=N/NC(=O)c3cccs3)c2Cl)cc1	18.2% (inactive)
CCN1CCCC1CNC(=O)c1ccc2c(c1)NC(=O)/C(=C\c1ccccc1F)S2 (centres undefined)	127% (active)
C[C@H]1CN([C@@H](C)CO)C(=O)c2cc(Br)cnc2O[C@H]1CN(C)S(=O)(=O)c1cccs1	9.15% (inactive)
S=C(c1ccc(-c2ccccc2)o1)N1CCCCC1	52.2% (inactive)
Cn1c(-c2ccco2)nc2cc3ccccc3cc21	60.5% (active)
CSc1ccc(CCNC(=O)C2CCN(c3nnc(-n4cccc4)s3)CC2)cc1	-2.74% (inactive)
C=C1c2cccc(OC)c2O[C@H](C(=O)OCC)[C@@H]1CCCCCC	77.8% (active)
COc1ccc(OC)c(/C=C/C(=O)c2ccc3c(c2)OCO3)c1	2.18% (inactive)
O=C(NN=Cc1ccc2c(c1)CCC2)c1ccccc1O	-13.6% (inactive)
N/C(=N\OC(=O)CCn1cccc(C(F)(F)F)c1=O)c1ccc(OC(F)(F)F)cc1	-3.22% (inactive)
Cc1ccnc(-n2sc3ccccc3c2=O)n1	97% (active)
O=C(Nc1ccc(OC(F)(F)F)cc1)c1ccc2c(c1)no[n+]2[O-]	69.8% (active)
O=C(Nc1c(Cl)cccc1Cl)C1CCC1	-12.1% (inactive)
CC1CCC2(CC1)NC(=O)N(CC(=O)c1ccc3c(c1)OCO3)C2=O (centres undefined)	6.6% (inactive)
O=C(O)C1CCCN1c1nc(Cl)ccc1[N+](=O)[O-] (centres undefined)	26.3% (inactive)
Cc1ccc(C(O)P(=O)(OC(C)C)c2ccc(N(C)C)cc2)cc1 (centres undefined)	-15% (inactive)
COc1ccc2cc1Oc1ccc(cc1)C[C@H]1c3cc(c(OC)cc3CCN1C)Oc1c(O)c(OC)cc3c1[C@H](C2)N(C)CC3	10.2% (inactive)

Structure (SMILES)	inhibition
O=C(COC(=O)/C(=C/c1cccs1)c1cccs1)NCc1ccccc1Cl	-3.87% (inactive)
CC1=CC(C)(C)Nc2ccc(OC(=O)C(Cc3ccccc3)N3C(=O)C4CCCCC4C3=O)cc21 (centres undefined)	38.3% (inactive)
COc1ccc(-n2c(C)cc(C(=O)COC(=O)c3cc(OC)c(OC)cc3NC(=O)c3cccs3)c2C)cc1	-6.02% (inactive)
CC(=O)N(C1=C(Cl)C(=O)c2ccccc2C1=O)c1ccc(C(=O)O)cc1	120% (active)
CCOC(=O)C(NC(C)=O)C(=O)Nc1ccc(OC)cc1 (centres undefined)	-2.17% (inactive)
COCC(=O)Nc1c(I)c(C(=O)NCC(O)CO)c(I)c(C(=O)N(C)CC(O)CO)c1I (centres undefined)	-11% (inactive)
Cc1noc(C)c1CSc1nc2cc(S(=O)(=O)N3CCOCC3)ccc2o1	46.6% (inactive)
COc1ccc(-c2cc(C)nc3nc(N)nn23)cc1	-2.23% (inactive)
O=C(COc1ccccc1)Nc1ccc(F)cc1	-2.38% (inactive)
O=C(CSc1nnc(SCc2ccc(F)cc2)s1)Nc1ccc(C(=O)O)cc1	-15.7% (inactive)
O=C1CSC(=S)N1/N=C/c1ccc(O)c([N+](=O)[O-])c1	18.4% (inactive)
CCN1CCN(CCNC(=O)c2ccc3c(c2)NC(=O)/C(=C\c2cccc(Cl)c2)S3)CC1	2.78% (inactive)
Cc1ccc(-n2nc(-c3ccco3)cc2C(=O)NCc2cccnc2)cc1	38.2% (inactive)
Cc1ccc(S(=O)(=O)c2cc3c(=O)n4cccc(C)c4nc3n(CCc3ccccc3)c2=N)cc1C	-4.62% (inactive)
O=c1c2c(nc3cc(-c4cccc(Cl)c4)[nH]n13)CCCC2	75% (active)
CC(C)c1cc(C(N)=O)c(NC(=O)c2cccc(COc3ccc(Br)cc3)c2)s1	17.7% (inactive)
CSc1ccc(S(=O)(=O)N2CCC(C(=O)NCc3ccncc3)CC2)cc1	-30.2% (inactive)
Cc1ccnc(SC2CC(=O)N(c3ccccc3)C2=O)n1 (centres undefined)	-11.7% (inactive)
Cc1ccc(/C=C/C(=O)Nc2ccc([N+](=O)[O-])c(NC(=O)/C=C/c3ccc(C)o3)c2)o1	82.9% (active)
CC(=O)Nc1ccc(NC(=O)CCN2C(=O)C3CC=CCC3C2=O)cc1 (centres undefined)	-13% (inactive)
Cc1ccc(S(=O)(=O)N2C[C@@H](C)[C@]3(C2)[C@H](O)[C@H](OC(=O)NCc2ccccc2)C[C@H]2C(=O)N(c4ccccc4)C(=O)[C@H]23)cc1	24.5% (inactive)
COc1ccccc1-n1c(SCC(=O)Nc2ccc(Cl)cc2)nc(O)c(Cc2ccccc2)c1=O	-30.4% (inactive)
CCCCn1c(N)c(N(CC(C)C)C(=O)c2cccc(S(=O)(=O)N3CC(C)OC(C)C3)c2)c(=O)[nH]c1=O (centres undefined)	-1.62% (inactive)
O=C1CSC(=S)N1c1ccc(O)cc1	-5.81% (inactive)

Structure (SMILES)	inhibition
Clc1ccc2c(c1)C1=C(C(c3ccncc3)O2)C(c2ccc(Br)cc2)n2ncnc2N1 (centres undefined)	78.5% (active)
N=c1n(Cc2ccc(Cl)cc2)c2ccccc2n1CC(O)c1ccco1 (centres undefined)	8.27% (inactive)
O=C(CCS(=O)(=O)c1cccc2nonc12)NCCc1ccccc1Cl	0.62% (inactive)
Nc1cccc2c1C(=O)N(Cc1nnc(-c3ccccc3Br)o1)C2=O	-11.2% (inactive)
COc1c(O)cccc1-c1nnn(CCC(=O)OCC(=O)c2ccccc2)n1	6.47% (inactive)
COc1cccc(-n2c(=S)[nH]c3c(oc4ccccc43)c2=O)c1	23.4% (inactive)
c1ccc(-c2cn3c(n2)CCc2ccc4cccnc4c2-3)cc1	107% (active)
CC(OC(=O)CCc1nc(=O)c2ccccc2n1C)C(=O)NCc1ccc2c(c1)OCO2 (centres undefined)	5.1% (inactive)
CCOc1ccc(NC(=O)c2cc(C)nc3ccccc23)cc1	6.27% (inactive)
C=CCc1ccccc1OCC(=O)N/N=C/c1ccccc1OCC	105% (active)
Cc1ccc(-n2c(-c3ccc(Cl)cc3)n[nH]c2=S)cc1	39.8% (inactive)
COc1cc(CNC2CCCC2)c(Br)cc1OCc1ccccc1	-14.8% (inactive)
COc1ccc(-n2c(C)cc(C(=O)CSc3nnc(-c4cccs4)o3)c2C)cc1	83.3% (active)
COc1ccccc1OCCC(=O)OCC(=O)NCc1ccccc1	9.79% (inactive)
CCN(C(=O)CSc1nnc(-c2ccc(OC(F)F)cc2)n1N)C1CCS(=O)(=O)C1 (centres undefined)	-3.99% (inactive)
CCOC(=O)N1CCN(Cc2nc(Cc3cccc(C(F)(F)F)c3)no2)CC1	-8.4% (inactive)
CCOC(=O)c1ccccc1CN1C(=O)c2ccccc2S1(=O)=O	-6.44% (inactive)
CCN1CCN(c2ccc([N+](=O)[O-])cc2C(=O)c2ccc(Cl)cc2)CC1	11.2% (inactive)
CC(C)(C)NC(=O)NC(=O)COC(=O)C1c2ccccc2Oc2ccccc21	-18.1% (inactive)
CCOC(=O)Cn1nnnc1C	-8.58% (inactive)
CC(=O)Nc1nc2c(s1)C(=O)NCC(C)(C)C2	-8.85% (inactive)
COc1cccc(C(=O)Nc2nnc(S(=O)(=O)N3CCCCC3)s2)c1	112% (active)
